The full list was thinned out, with hits kept by preference.
Dicer processing – inhibitors of Dicer pre-microRNA processing, primary screen, biochemical, cat-ELCCA, chemiluminescence; cat-ELCCA pre-miR-21 Dicer processing; stronger effect = higher value; z-score at 25 µM; hit rate 6% among 47,000; Endoribonuclease Dicer (Homo sapiens), Q9UPY3; in the data active = z-score above about 3, passing the limit was not always enough;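 also: higher signal means more uncleaved substrate so more Dicer inhibition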
Hits are given with their value; - = inactive.

SMILES	Dicer processing
S=C(Nc1cc(Cl)c(Cl)cc1Cl)NC(c1ccccc1)c1ccccc1	-
Cc1ccc2[nH]c(=S)n(-c3ccc(S(=O)(=O)N4CCCCC4)cc3)c(=O)c2c1	-
Cc1noc(/C=C/c2ccc(Sc3ccc(Cl)cc3)o2)c1[N+](=O)[O-]	-
O=C1Nc2ccc(I)cc2/C1=C/c1cc(Br)c(O)c(Br)c1	4.5
S=c1[nH]nc(Nc2ccccc2Cl)s1	-
Cc1ccc(C2c3c(oc4ccccc4c3=O)C(=O)N2CCCN2CCOCC2)cc1 (stereo not given)	-
Cc1cccc(NC(c2ccccc2F)c2ccc3cccnc3c2O)n1 (stereo not given)	-
COc1ccc2cc(/C(C)=N/OC(=O)C(C)(C)C)ccc2c1	-
CCOC(=O)CN1C(=O)C(O)(CC(=O)c2cccc3ccccc23)c2ccccc21 (stereo not given)	-
CCOC(=O)C(O)(c1ccc(NC(=O)Nc2cccc(Cl)c2)c(C)c1)C(F)(F)F (stereo not given)	-
C=CCn1c(SCC)nc2c(c1=O)C1(CCCC1)Cc1ccccc1-2	-
CN1CCN(c2ncnc3sc4c(c23)CCCC4)CC1	3.1
Cc1nonc1NC(=O)OC1CCCCC1	3.42
CCC(C)OC(=O)C1=C(C)NC2=C(C(=O)CC(c3ccccc3)C2)C1c1ccc(N(C)C)cc1 (stereo not given)	3.34
O=C1N(c2ccc(C(F)(F)F)cc2)C(=Nc2ccc(C(F)(F)F)cc2)SC12CC2	-
Cc1cc2ncc(-c3ccnc(SCc4c(Cl)cccc4Cl)n3)c(C)n2n1	24
CCOC(=O)c1c(Nc2ccccc2OC)sc(C(=O)c2ccc(Br)cc2)c1N	-
CC(C(c1cccs1)c1c(N)n(C)c(=O)n(C)c1=O)[N+](=O)[O-] (stereo not given)	-
Cc1nc(C)c(-c2csc(Nc3ccc(C(=O)O)c(O)c3)n2)s1	-
Cc1csc2ncnc(N3CCC(C(=O)O)CC3)c12	-
Cc1ccc(NC(=O)/C(C#N)=C/c2cc(Br)cs2)cc1Cl	-
N#Cc1cnn(-c2ccccc2)c1NC(=O)CSc1nnc(-c2ccc(Cl)cc2)o1	-
COC(=O)c1cnc(N/N=C/C=C/c2ccccc2)nc1C(F)(F)F	-
O=C(Nc1cccnc1)C1CC(c2cccc(Br)c2)=NO1 (stereo not given)	-
O=C1C(=O)N(Cc2cccnc2)C(c2ccccc2Cl)/C1=C(\O)c1ccccc1 (stereo not given)	-
SMILES	Dicer processing
COc1ccc2c(c1)c1nc3cc4ccccc4cc3nc1n2C(C)=O	-
CC(C)(C)c1ccc(C(=O)c2cccs2)s1	-
O=c1cc(-c2ccccc2)nc2c(-c3ccccc3)c(C(F)(F)F)[nH]n12	4.04
Cc1c(-c2ccnc(NC(=O)c3ccc(Cl)cc3)n2)sc2ccc(Cl)cc12	-
COC(=O)c1ccc(C2Oc3c(OC)cccc3C3CC(c4ccccc4O)=NN32)cc1 (stereo not given)	-
COc1ccc(CCN2C(=O)c3cccc4c(Sc5ccccn5)ccc(c34)C2=O)cc1OC	-
CCCS(=O)(=O)c1c(C)c(C)n(Cc2cccc(Cl)c2)c1N	-
CCN(CC)c1ccc(CNc2nc3ccccc3n2C(C)C)cc1	-
Nc1c(C(=O)NNC(=S)NCc2ccccc2)oc2nc(-c3ccc(Cl)cc3)cc(-c3ccccc3)c12	-
O=C1c2oc3ccc(F)cc3c(=O)c2C(c2ccc(O)cc2)N1Cc1ccc(F)cc1 (stereo not given)	-
CN(NC(=O)c1ccccc1Cl)c1ncc(Cl)cc1C(F)(F)F	-
N#Cc1cc(-c2nc3ccccc3[nH]2)c(N)n2c1nc1ccccc12	-
CC(C)CC(NC(=O)Cc1ccsc1)C(=O)NN (stereo not given)	-
O=[N+]([O-])c1cccnc1N/N=C/c1cccc(C(F)(F)F)c1	-
CCN(CC)Cc1nc2ccccc2[nH]1	3.4
Cc1ccc(S(=O)(=O)Nc2ccc(-c3cn4cccc(C)c4n3)cc2)cc1	-
CCOC(=O)C(=O)Nc1sc2c(c1C(=O)OCC)CC(C)(C)OC2	4.85
O=C(C1=C(O)C(=O)N(Cc2cccnc2)C1c1cccnc1)c1ccco1 (stereo not given)	-
O=C(Nc1ccc(Cl)cc1)c1cccc(C(=O)Nc2ccc(Cl)cc2)c1F	-
CC(C)(C)c1cc([N+](=O)[O-])c2cc(C(C)(C)C)cc([N+](=O)[O-])c2c1	-
Cc1cccc(NC(=O)c2ccccc2)n1	-
O=C1c2oc3ccccc3c(=O)c2C(c2ccc(F)cc2)N1CCCN1CCOCC1 (stereo not given)	-
COC(=O)[C@H]1O[C@@H](OC(C)=O)[C@H](OC(C)=O)[C@@H](OC(C)=O)[C@@H]1OC(C)=O	-
COc1ccc(S(=O)(=O)Nc2cc(C)ccn2)c(C)c1C	-
CCOC(=O)C1=NN(c2ccc(OC)cc2)C2C(=O)N(c3ccccc3)C(=O)C12 (stereo not given)	4.7
SMILES	Dicer processing
CC(C)(C)c1ccc(C2CC(=O)C=C(O)C2)cc1 (stereo not given)	-
Clc1ccc(Nc2nc(-c3ccncc3)cs2)cc1	5.6
CC1CCc2c(ccc3c4c(ccc23)C(=O)C(C)CC4)C1=O (stereo not given)	-
COc1ccccc1C1C(C#N)=C2N=C(N)c3ccccc3N2C2=C1C(=O)CCC2 (stereo not given)	-
CC(=O)OC12CC3CC(C1)CC(C(=O)O)(C3)C2	-
O=C(Nc1sc2c(c1C(=O)O)CCCCC2)c1ccco1	-
CCCC1=C(C(=O)OCC)C(c2ccccc2)n2c(nc3ccccc32)N1 (stereo not given)	-
N/C(=N\S(=O)(=O)c1cc(C(F)(F)F)cc(C(F)(F)F)c1)c1ccccc1	-
COC(=O)c1sccc1N/N=C(\C#N)S(=O)(=O)c1cccs1	-
FC(F)(F)c1cccc(NC(=S)Nc2cccc(C(F)(F)F)c2)c1	-
CCOCCOC(=O)C1=C(C)NC2=C(C(=O)CCC2)C1c1cccc(F)c1 (stereo not given)	-
NNC(=O)CNC(=O)c1ccc(Br)cc1	4.8
COc1cc(C2SCCS2)cc(Br)c1OS(=O)(=O)c1ccc(Cl)cc1	-
COC(=O)C1=C(C)N=c2s/c(=C/c3ccc(Cl)cc3)c(=O)n2C1c1ccc(OC)cc1 (stereo not given)	4.6
N#Cc1ccc(CNC(=O)Nc2ccc(-c3ccccc3)s2)cc1	-
Cc1cccc(NC(c2ccncc2)c2ccc3cccnc3c2O)c1 (stereo not given)	-
CCCCCOC(=O)C1=C(C)NC2=C(C(=O)CC(C)(C)C2)C1c1ccc(OCC)c(OC)c1 (stereo not given)	-
O=C(CSc1nc2ccccc2nc1N1CCCC1)N1CCN(c2ccc(F)cc2)CC1	-
CSCCn1c(-c2ccccc2)cc(C(=O)Nc2ccc(-c3ccccc3)cc2)c1C	-
O=C(Oc1ccc(OC(=O)c2ccncc2)cc1)c1ccncc1	-
CCOc1ccc(N=c2ssc(SC)c2-c2ccccc2)cc1	-
CC(C)c1ccccc1NC(=S)NCCO	-
CN(C)C=NC(=S)c1sccc1COc1ccc(Cl)cc1	-
CCCOCC1CC2(CC(C)(c3csc(Nc4ccc(C)cc4)n3)OC2=O)C(=O)O1 (stereo not given)	-
COc1ccccc1CNc1nc2ccccc2n1C	3.8
SMILES	Dicer processing
CCC(Sc1nccn1C)C(=O)Nc1cc(C)on1 (stereo not given)	-
O=C(O)CCc1nc2ccc(C(=O)O)cc2[nH]1	3.7
O=S(=O)(Cc1ccccc1)c1ncc(CO)n1Cc1ccccc1	-
COc1ccc(NC(c2ccccn2)c2ccc3cccnc3c2O)cc1 (stereo not given)	3.1
Cc1ccn2c(-c3csc(Nc4ccc(S(=O)(=O)Nc5cc(C)on5)cc4)n3)c(C)nc2c1	-
O=C(O)CCC(=O)Nc1cc2c(cc1Br)OCCO2	-
C=CCOc1cccc(C(Nc2cc(C)ccn2)c2ccc3cccnc3c2O)c1 (stereo not given)	8.3
O=C(Nc1ccc(F)cc1)c1sc2ccccc2c1Cl	-
COc1ccc(OC)c(C2SCCN2S(=O)(=O)c2ccc3ccccc3c2)c1 (stereo not given)	-
COCCCN1C(=O)C(=O)/C(=C(\O)c2ccc(C)c(F)c2)C12C(=O)N(C)c1ccccc12 (stereo not given)	-
c1coc(CN2CN(CCN3CCOCC3)Cn3c2nc2ccccc23)c1	-

Assay outcomes as filed in PubChem.
